We go through 9 molecules from publication PMC5540273 (PLoS ONE, 2017).

Details in all cases: concentration: 1 μM, replicates: in singlicate; n = 1
Experiment [1] has as its system T1, MEK5.
T1 construct: gene MAP2K5

The test system of experiment [2] is T2, MEK6.
T2 construct: gene MAP2K6

Experiment [3] concerns MELK.
The test system of experiment [4] is MERTK.
In experiment [5] the test system is MET.
Experiment [6] deals with T3, MINK.
T3 construct: gene MINK1

Experiment [7] concerns MKK7.
The subject of experiment [8] is MKNK1.
Experiment [9] deals with MKNK2.
Experiment [10] relates to T4, MLCK.
T4 construct: gene MYLK3
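Further: KINOMEscan kinase panel screen.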

As for `Cn1cc(-c2cnc(N)c3c(-c4ccc5c(c4)CCN5C(=O)Cc4ccccc4)csc23)cn1` [GSK2593074], the “%Inh” value is recorded as 99.8% in experiment [1]; 7% in experiment [2]; 0% in [3]; 90% in experiment [4]; 79% in [5]; 16% in experiment [6]. For the same molecule, the “%Inh” value in [7], in experiment [8], in [9] and in experiment [10] was 0% each time.
In the case of `COc1ccc(C2=C(Nc3cccc(O)c3)C(=O)NC2=O)cc1` [SB-390766], the “%Inh” value in experiment [1] stood at 17%; in [2], 0%; in experiment [3], 99.4%; in experiment [4], 28%; in [5] it was 0%; in [6] it was 0%. Besides, the “%Inh” value in experiment [7] worked out at 73%; in experiment [8] it was 93.5%; in [9], 17%; in experiment [10] it was 2%.
Turning to `COc1cccc2c(-c3ccncc3)c(-c3ccc(F)cc3)nn12` [GW468513], the “%Inh” value in experiment [1] turned out to be 33%; in experiment [2], 0%; in [3], 0%; in [4] it was 0%; in [5], 84%; in experiment [6] it was 78%. The “%Inh” value in experiment [7] is 0%; in experiment [8] it was 22%; in [9], 0%; in experiment [10], 6%.
Take `Fc1cc(Cl)ccc1Nc1ccnc2cc(-c3ccc(CN4CCOCC4)o3)ccc12` [GW560109]: the “%Inh” value in [1] is 99.8%; in experiment [2], 0%; in experiment [3], 0%; in [4], 28%; in [5], 51%; in [6], 58%. Further, the “%Inh” value in [7] was 10%; in experiment [8], 13%; in [9] it was 77%; in [10], 0%.
For the molecule `CC(C)c1nc(-c2cccc(NS(=O)(=O)c3c(F)cccc3F)c2)c(-c2ccnc(Nc3ccc(N4CCOCC4)nc3)n2)s1.Cl` [GSK1723980], the “%Inh” value in experiment [1] was 99.9%; in experiment [2] it was 37%; in [3] it was 47%; in experiment [4], 50%; in experiment [5], 42%; in experiment [6], 17%. Moreover, the “%Inh” value in experiment [7] is on record as 0%; in experiment [8], 10%; in [9] it was 98.8%; in experiment [10] it was 0%.
Take `CN(c1ccc(F)c(NC(=O)c2cccc(OC(C)(C)C#N)c2Cl)c1)c1ccc2nc(NC(=O)C3CC3)sc2n1`: the “%Inh” value in [1] turned out to be 99.8%; in experiment [2] it was 0%; in [3], 0%; in experiment [4], 30%; in experiment [5], 24%; in [6], 54%. For the same molecule, the “%Inh” value was 39% in [7], 0% in experiment [8], 22% in [9] and 0% in experiment [10].
For the molecule `CCOc1nccc(-c2c(-c3ccc(F)cc3)ncn2C2CCNCC2)n1` [SB-249175], the “%Inh” value in experiment [1] came to 26%; in experiment [2], 18%; in experiment [3], 0%; in experiment [4], 18%; in experiment [5], 0%; in [6], 49%. Besides, the “%Inh” value in [7] was 7%; in experiment [8], 57%; in [9], 46%; in [10], 2%.
Turning to `CN(C)CCNS(=O)(=O)c1ccc(-c2ccnc3[nH]ccc23)cc1` [GSK977620], the “%Inh” value in experiment [1] turned out to be 71%; in [2], 100%; in experiment [3] it was 92.6%; in experiment [4], 72%; in experiment [5], 0%; in experiment [6] it was 4%. For the same molecule, the “%Inh” value in experiment [7] came out at 6%; in experiment [8], 0%; in experiment [9], 77%; in experiment [10] it was 18%.
On to `O=C(Nc1c(F)cccc1F)c1cc(C(=O)c2ccccc2F)c[nH]1` [GSK1326180], for which the “%Inh” value amounted to 20% in experiment [1]; 0% in experiment [2]; 0% in experiment [3]; 18% in experiment [4]; 0% in [5]; 47% in experiment [6]. Further, the “%Inh” value is reported as 0% in experiment [7], 10% in experiment [8], 0% in experiment [9] and 2% in [10].
